Bioassay records (PubChem)
A selection: hits, their analogues and other compounds. The true share with any hit is near 0.64%.
PvdQ acylase: P. aeruginosa PvdQ acylase inhibition | purified PvdQ acylase, fluorescence plate reader | inhibition, % at 10 µM | 0.063% of 340,000 active | AID 488965; in the data active = inhibition above about 30%, passing the limit was not always enough; inconclusive = no clear call, values can overlap the other calls;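 note: 0% = vehicle neutral wells and 100% = reference inhibitor wells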
AI-2 QS modul: modulators of Vibrio harveyi AI-2 quorum sensing system | Vibrio harveyi JMH597 AI-2 luminescence/OD600 ratio, 9 h; stronger effect = lower value; strain lacks LuxN and CqsS sensors; 0 = neutral-control median | activity change, % at 7.5 µM | 0.4% of 300,000 active; in the data active = activity change below about -75%, passing the limit was not always enough; inconclusive = no clear call, values can overlap the other calls;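 note: luminescence divided by OD600 gain over 9 h not by final OD600 alone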
Vif inh: blocks HIV Vif function. HEK293T cells, Vif self-association by quenched fluorescence, imaging, 24 h. inhibition, % at 7.49 µM. 0.35% of 340,000 active. AID 602346; in the data active = inhibition above about 50%, passing the limit was not always enough; inconclusive = no clear call, values can overlap the other calls; inactive = below about 31%
ERp5 block: ERp5 (human) disulfide isomerase inhibition. 0.05% of 350,000 active. inhibition, % at 9.99 µM. AID 651711. Q15084. ERp5 insulin aggregation, absorbance 650 nm, 90 min;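 active = mean replicate inhibition above about 25%, with every replicate also reaching it, limit read from the data, passing the limit was not always enough; inconclusive = only one of those two criteria met; inactive = neither criterion met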
PDI turbidity: blocks human protein disulfide isomerase activity. P07237. PDI insulin aggregation turbidity, A650, 90 min. inhibition, % at 10 µM. 0.052% of 350,000 active;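 active = mean inhibition across replicates of 30% or more, whatever share of single replicates reach that level; inconclusive = mean inhibition below 30% while every single replicate reaches 30%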
Target sequence (P07237 whole entry, looked up): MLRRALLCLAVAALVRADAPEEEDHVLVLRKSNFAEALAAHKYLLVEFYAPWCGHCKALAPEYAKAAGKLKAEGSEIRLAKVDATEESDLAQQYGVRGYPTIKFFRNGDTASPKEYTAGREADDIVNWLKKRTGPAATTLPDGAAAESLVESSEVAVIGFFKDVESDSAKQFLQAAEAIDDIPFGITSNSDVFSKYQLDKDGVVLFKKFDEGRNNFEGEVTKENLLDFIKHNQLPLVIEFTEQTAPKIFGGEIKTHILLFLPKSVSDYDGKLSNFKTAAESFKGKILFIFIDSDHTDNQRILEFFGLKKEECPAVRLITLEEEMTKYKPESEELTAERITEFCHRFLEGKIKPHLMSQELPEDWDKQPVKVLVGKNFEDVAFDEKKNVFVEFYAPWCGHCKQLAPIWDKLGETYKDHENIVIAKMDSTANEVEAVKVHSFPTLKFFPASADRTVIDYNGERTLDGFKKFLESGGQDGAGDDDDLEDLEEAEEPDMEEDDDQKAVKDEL
JMH597 growth: retest: blocks Vibrio harveyi JMH597 growth; shares compounds with AI-2 QS modul; OD600 absorbance, 9 h; lacks LuxN and CqsS sensors; growth inhibition, % at 7.5 µM; 1% of 750 active;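 active = every replicate shows growth inhibition above 50%; inconclusive = at least half, but not all, replicates pass that cutoff; inactive = fewer than half of replicates pass it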
BB721 const-QS lum: retest counter-screen: BB721 constitutive quorum sensing luminescence decrease. AID 2727. shares compounds with AI-2 QS modul. 95% of 750 active. inhibition, % at 7.5 µM. Vibrio harveyi BB721 luminescence, 9 h;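 active = inhibition above about 80% in every replicate, not just on average, limit read from the data; inconclusive = at least half of replicates past the limit, but not all; inactive = fewer than half of replicates past the limit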
BB721 growth: retest: inhibitors of Vibrio harveyi BB721 growth; 3% of 750 active; AID 2728; shares compounds with AI-2 QS modul; OD600 absorbance, 9 h; growth inhibition, % at 7.5 µM;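 active = every replicate shows growth inhibition above 50%; inconclusive = at least half but not all replicates above 50% inhibition; inactive = under half of replicates above 50% inhibition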
AI-2 QS JMH597: Vibrio harveyi AI-2 signaling luminescence modulation – JMH597 strain, confirmation. 97% of 750 active. shares compounds with AI-2 QS modul. Vibrio harveyi JMH597 AI-2 quorum sensing luminescence, 9 h; luxN and CqsS knockout, AI-2 only. AID 2736. inhibition, % at 7.5 µM;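 active = every replicate shows more than 75% inhibition of signal versus neutral control wells; inconclusive = half to three quarters of replicates exceed 75% inhibition; inactive = fewer than half of replicates exceed 75% inhibition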
Starred values were filed as active, the others as inactive; ? = inconclusive; . = not tested or not shown.

SMILES	PvdQ acylase	AI-2 QS modul	Vif inh	ERp5 block	PDI turbidity	others
Cc1ccc(O)c(CN2CCN(c3ccccc3)CC2)c1	-9.4	-79.4*	.	.	5.9	JMH597 growth=7.7;BB721 const-QS lum=85.3*;BB721 growth=-18.7;AI-2 QS JMH597=90.7*
CC=Cc1ccc2n(c1=O)C[C@H]1[C@H](CO)[C@@H](C(=O)OC)[C@@H]2N1CC1CCCCC1 (mixture of isomers)	.	.	.	0.7	.
CNC(C)Cc1ccc(OC)cc1 (centres undefined)	.	.	.	2.2	.
Nc1ccccc1C(=O)OCC(=O)N1CCc2ccccc21	-7.6	23.3	5.4	1.2	2.8
COc1ccc(OC(=O)N(C)C[C@@H]2OCc3ccccc3-c3c(n(C)c4ccccc34)C(=O)N([C@@H](C)CO)C[C@@H]2C)cc1	.	.	.	4.4	.
O=[N+]([O-])c1ccc(N2CCOCC2)c2c1no[n+]2[O-]	.	.	106.1*	4.4	-0.9
CN1C2CCC1/C(=C/c1ccccn1)C(=O)/C2=C\c1ccccn1	1.2	.	106.3*	4.7	-3.9
CCN(CC)C(=O)c1ccc(NC(=O)Cn2nc(C)c3ccccc3c2=O)cc1	1.5	-87.5*	-7.1	.	2.0	JMH597 growth=-2.8;BB721 const-QS lum=93.9*;BB721 growth=-11.5;AI-2 QS JMH597=96.0*
CCCC(=O)c1cc(CP(=O)(OCC)OCC)oc1C	.	1.9	50.1*	1.8	-1.5
COC(=O)[C@@H]1[C@@H](CO)[C@@H]2Cn3c(cccc3=O)[C@H]1N2C(=O)C1CCC1	.	.	.	5.5	.
O=C(c1cc2cc(Br)ccc2[nH]1)N1CCC2(CC1)OCCO2	-6.6	?	-5.8	17.7	3.3	JMH597 growth=-3.9;BB721 const-QS lum=94.3*;BB721 growth=-1.0;AI-2 QS JMH597=96.2*
COC(=O)[C@H]1[C@H](CO)[C@H]2Cn3c(ccc(C4=CCCCC4)c3=O)[C@@H]1N2Cc1ccccn1	.	.	.	-1.0	.
COC(=O)[C@@H]1[C@@H](CO)[C@@H]2Cn3c(ccc(-c4cccnc4)c3=O)[C@H]1N2CCc1ccccc1	.	.	.	1.5	.
C[C@H]1CN([C@@H](C)CO)C(=O)CCCn2cc(nn2)CO[C@H]1CN(C)C(=O)Oc1ccc2ccccc2c1	.	.	.	-2.0	.
COC(=O)C[C@]1(C(=O)OC)CN(C#N)N(c2ccc(Cl)cc2)C12c1ccccc1-c1ccccc12	0.9	5.8	57.2*	-4.3	14.3
CC(C)NC(=O)N1[C@@H]2Cn3c(ccc(-c4cccc(C(=O)N(C)C)c4)c3=O)[C@H]1[C@@H](C(=O)O)[C@@H]2CO	.	.	.	-1.2	.
CN(C)C(=O)[C@H]1[C@H](CO)[C@H]2Cn3c(cccc3=O)[C@@H]1N2CC1CC1	.	.	.	-2.0	.
